# PubChem BioAssay (EPA / NIEHS)
# Activity calls are given as the source filed them. How the source made its calls: active means hit-call score of the fitted dose curve at least 0.9, where 1 is the maximum; inactive means score below 0.9.
# How the values were obtained:
# Settings in all cases: mRNA level, 48 h; actives raise or lower the signal
# [1] = read-out: Cyclin D1 (CCND1), CCND1 (gene 595); test: LTEA_HepaRG_CCND1: Life Technologies and Expression Analysis (LTEA) Assay for Cyclin D1 (CCND1) using HepaRG (AID 2283451);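 on AC50: differentiated human HepaRG liver cells in serum-free induction medium; TaqMan qRT-PCR transcript level normalised to ACTB GAPDH and POLR2A housekeeping genes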
# Procedure, shortened: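 Expression change is measured by qRT-PCR in HepaRG cells after 48 h treatment across eight concentrations topping at 100 uM, with duplicate wells and DMSO (0.5%) serving as baseline for bidirectional fitting.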
# [2] = read-out: catalase (CAT), CAT (gene 847); test: LTEA_HepaRG_CAT: Life Technologies and Expression Analysis (LTEA) Assay for catalase (CAT) using HepaRG (AID 2283452);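 on AC50: TaqMan qRT-PCR signal normalized to ACTB GAPDH and POLR2A housekeeping genes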
# Procedure, shortened: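 Expression of CAT was quantified by TaqMan qRT-PCR with ACTB/GAPDH/POLR2A normalization after 48 h chemical exposure of HepaRG. Eight-point half-log series, top 100 uM, in 0.5% DMSO; gain or loss fitted against vehicle.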
# [3] = read-out: flavin-containing dimethylaniline monooxygenases 3 (FMO3), FMO3 (gene 2328); test: LTEA_HepaRG_FMO3: Life Technologies and Expression Analysis (LTEA) Assay for flavin-containing dimethylaniline monooxygenases 3 (FMO3) using HepaRG (AID 2283453);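 on AC50: differentiated human HepaRG liver cells in serum-free induction medium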
# Procedure, shortened: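 FMO3 transcript quantified by TaqMan qRT-PCR against three housekeeping genes after 48 h chemical exposure of HepaRG cells. Eight-point half-log series, top 100 uM, 0.5% DMSO vehicle; phenobarbital 1mM induction control; up- or down-regulation fitted.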
# [4] = read-out: Cytochrome P450 (CYP1A1), CYP1A1 (gene 1543); test: LTEA_HepaRG_CYP1A1: Life Technologies and Expression Analysis (LTEA) Assay for Cytochrome P450 (CYP1A1) using HepaRG (AID 2283454)
# Procedure, shortened: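 Using HepaRG cultures with 0.5% DMSO as vehicle, eight-concentration exposures (max 100 uM) lasted 48 h. Transcript levels were measured by TaqMan qRT-PCR and normalized to ACTB, GAPDH and POLR2A.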
# [5] = read-out: CFLAR gene, CFLAR (gene 8837); test: LTEA_HepaRG_CFLAR: Life Technologies and Expression Analysis (LTEA) Assay for CFLAR gene using HepaRG (AID 2283455)
# Procedure, shortened: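 Transcript level by qRT-PCR (normalized to ACTB, GAPDH and POLR2A) after 48 h chemical exposure of HepaRG cells, top concentration 100 uM with half-log steps, 0.5% DMSO vehicle, duplicates; fitted bidirectionally against DMSO baseline.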
# [6] = read-out: growth arrest and DNA damage 45 (GADD45A), GADD45A (gene 1647); test: LTEA_HepaRG_GADD45A: Life Technologies and Expression Analysis (LTEA) Assay for growth arrest and DNA damage 45 (GADD45A) using HepaRG (AID 2283458)
# Procedure, shortened: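 Transcript induction or loss, quantified by TaqMan qRT-PCR against three housekeeping genes, is the read-out. HepaRG cells received chemicals for 48 h across eight half-log concentrations from 100 uM in 0.5% DMSO; gain and loss fitted relative to DMSO.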
# [7] = read-out: Forkhead box O3 (FOXO3), FOXO3 (gene 2309); test: LTEA_HepaRG_FOXO3: Life Technologies and Expression Analysis (LTEA) Assay for Forkhead box O3 (FOXO3) using HepaRG (AID 2283459)
# Procedure, shortened: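 FOXO3 transcript measured by qRT-PCR (normalized to ACTB, GAPDH, POLR2A) after 48 h exposure of HepaRG cells in serum-free induction medium. Duplicates, eight half-log concentrations up to 100 uM, 0.5% DMSO; gain or loss fitted against DMSO.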
# [8] = read-out: ABC Transporter (ABCB1), ABCB1 (gene 5243); test: LTEA_HepaRG_ABCB1: Life Technologies and Expression Analysis (LTEA) Assay for ABC Transporter (ABCB1) using HepaRG (AID 2283460)
# Procedure, shortened: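 ABCB1 transcript level measured by TaqMan qRT-PCR against three housekeeping genes after 48 h chemical exposure of differentiated HepaRG cells. Top concentration 100 uM, half-log steps, eight points, 0.5% DMSO vehicle; bidirectional fit relative to DMSO.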
# [9] = read-out: ABC Transporter (ABCC3), ABCC3 (gene 8714); test: LTEA_HepaRG_ABCC3: Life Technologies and Expression Analysis (LTEA) Assay for ABC Transporter (ABCC3) using HepaRG (AID 2283462)
# Procedure, shortened: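 Transcriptional change of ABCC3 in HepaRG after 48 h treatment, determined by qRT-PCR normalized to endogenous controls. Concentrations spanned eight half-log steps to 100 uM in 0.5% DMSO.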
# [10] = read-out: ABC Transporter (ABCB11), ABCB11 (gene 8647); test: LTEA_HepaRG_ABCB11: Life Technologies and Expression Analysis (LTEA) Assay for ABC Transporter (ABCB11) using HepaRG (AID 2283463)
# Procedure, shortened: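 ABCB11 transcript levels quantified by TaqMan qRT-PCR against three housekeeping genes after 48 h chemical exposure of HepaRG cultures. Concentrations up to 100 uM in half-log steps, 0.5% DMSO vehicle; both induction and suppression scored.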
# [11] = read-out: ABC Transporter (ABCC2), ABCC2 (gene 1244); test: LTEA_HepaRG_ABCC2: Life Technologies and Expression Analysis (LTEA) Assay for ABC Transporter (ABCC2) using HepaRG (AID 2283464)
# Procedure, shortened: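 After plating and 48 h culture, HepaRG medium is replaced with serum-free induction medium and chemicals are added (8 concentrations, max 100 uM, 0.5% DMSO) for 48 h. Total RNA then undergoes qRT-PCR for ABCC2 with housekeeping normalization.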
# [12] = read-out: Broad substrate specificity ATP-binding cassette transporter ABCG2 (Homo sapiens) (UniProt Q9UNQ0); test: LTEA_HepaRG_ABCG2: Life Technologies and Expression Analysis (LTEA) Assay for ABC Transporter (ABCG2) using HepaRG (AID 2283465)
# Procedure, shortened: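 ABCG2 transcript was quantified by TaqMan qRT-PCR against three housekeeping genes in HepaRG cells. Cells were treated in duplicate for 48 h across an 8-point half-log series up to 100 uM, with 0.5% DMSO vehicle. Gain or loss versus DMSO was fit.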
# [13] = read-out: ATP-citrate lyase (ACLY), ACLY (gene 47); test: LTEA_HepaRG_ACLY: Life Technologies and Expression Analysis (LTEA) Assay for ATP-citrate lyase (ACLY) using HepaRG (AID 2283466)
# Procedure, shortened: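 ACLY mRNA quantified by qRT-PCR on Fluidigm arrays against three housekeeping genes, after 48 h chemical treatment of HepaRG cells (top concentration 100 uM, half-log steps, 0.5% DMSO vehicle). Up- or down-regulation fitted relative to DMSO.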
# [14] = read-out: Peroxisomal acyl-coenzyme A oxidase 1 (ACOX1) gene, ACOX1 (gene 51); test: LTEA_HepaRG_ACOX1: Life Technologies and Expression Analysis (LTEA) Assay for Peroxisomal acyl-coenzyme A oxidase 1 (ACOX1) gene using HepaRG (AID 2283467)
# Procedure, shortened: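 ACOX1 transcript levels were quantified by TaqMan qRT-PCR against three housekeeping genes after 48 h chemical exposure of differentiated human HepaRG cells. Exposure used eight half-log steps topping at 100 uM, 0.5% DMSO vehicle, in duplicate. Bidirectional curve fits were made relative to DMSO.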
# [15] = read-out: Alkaline Phosphatase, Placental (ALPP) gene, ALPP (gene 250); test: LTEA_HepaRG_ALPP: Life Technologies and Expression Analysis (LTEA) Assay for Alkaline Phosphatase, Placental (ALPP) gene using HepaRG (AID 2283468);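 on AC50: differentiated human HepaRG liver cells in serum-free induction medium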
# Procedure, shortened: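 Using human liver HepaRG cells, chemicals are tested in duplicate over 48 h at half-log concentrations topping at 100 uM; phenobarbital 1 mM serves as induction control. ALPP mRNA change by qRT-PCR, bidirectional fit against vehicle.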
# [16] = read-out: Bcl-2 (BAD) gene, BAD (gene 572); test: LTEA_HepaRG_BAD: Life Technologies and Expression Analysis (LTEA) Assay for Bcl-2 (BAD) gene using HepaRG (AID 2283469)
# Procedure, shortened: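 Read-out: qRT-PCR of BAD mRNA, normalized to three housekeeping genes. Human HepaRG cultures got 48 h chemical exposure in 0.5% DMSO, duplicate eight-point half-log series topping at 100 uM. Gain or loss of signal fitted versus DMSO vehicle.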
# [17] = read-out: Bcl-2 (BAX) gene, BAX (gene 581); test: LTEA_HepaRG_BAX: Life Technologies and Expression Analysis (LTEA) Assay for Bcl-2 (BAX) gene using HepaRG (AID 2283470)
# Procedure, shortened: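 Cells were thawed, plated for 48 h, moved to serum-free induction medium and dosed for 48 h (highest concentration 100 uM, half-log steps, 0.5% DMSO). Total RNA was then analysed for BAX expression by qRT-PCR.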
# Chain of Broad substrate specificity ATP-binding cassette transporter ABCG2 (Homo sapiens) (Q9UNQ0 whole entry, looked up): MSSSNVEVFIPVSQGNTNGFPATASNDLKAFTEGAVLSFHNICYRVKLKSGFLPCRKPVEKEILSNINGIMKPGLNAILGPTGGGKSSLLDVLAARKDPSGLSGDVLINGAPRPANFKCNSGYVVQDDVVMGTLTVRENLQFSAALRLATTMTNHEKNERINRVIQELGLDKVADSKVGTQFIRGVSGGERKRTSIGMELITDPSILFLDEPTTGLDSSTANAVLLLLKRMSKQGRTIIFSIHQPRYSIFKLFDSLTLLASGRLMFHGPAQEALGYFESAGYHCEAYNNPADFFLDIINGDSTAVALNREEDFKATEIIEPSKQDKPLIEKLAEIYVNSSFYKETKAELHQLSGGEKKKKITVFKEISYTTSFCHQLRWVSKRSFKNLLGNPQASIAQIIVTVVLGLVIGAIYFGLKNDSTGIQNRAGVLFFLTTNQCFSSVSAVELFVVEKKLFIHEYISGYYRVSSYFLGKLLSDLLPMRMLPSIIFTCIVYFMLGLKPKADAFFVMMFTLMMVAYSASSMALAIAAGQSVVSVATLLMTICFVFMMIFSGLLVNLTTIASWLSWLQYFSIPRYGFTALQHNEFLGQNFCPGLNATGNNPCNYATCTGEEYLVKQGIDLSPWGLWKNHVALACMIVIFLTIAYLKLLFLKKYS
compound,measurement,setting,value
COc1nc(NC(C)C)nc(NC(C)C)n1,outcome,[1],inactive
same,outcome,[2],inactive
same,outcome,[3],inactive
same,AC50,[4],36 µM (active)
same,outcome,[5],inactive
same,outcome,[6],inactive
same,outcome,[7],inactive
same,AC50,[8],9.31 µM (active)
same,outcome,[9],inactive
same,outcome,[10],inactive
same,outcome,[11],inactive
same,outcome,[12],inactive
same,outcome,[13],inactive
same,outcome,[14],inactive
same,outcome,[15],inactive
same,outcome,[16],inactive
same,outcome,[17],inactive
CCCCOC(=O)c1ccccc1C(=O)OCCCC,outcome,[1],inactive
same,outcome,[2],inactive
same,outcome,[3],inactive
same,outcome,[4],inactive
same,outcome,[5],inactive
same,outcome,[6],inactive
same,outcome,[7],inactive
same,outcome,[8],inactive
same,outcome,[9],inactive
same,outcome,[10],inactive
same,outcome,[11],inactive
same,outcome,[12],inactive
same,outcome,[14],inactive
same,outcome,[15],inactive
same,outcome,[16],inactive
same,outcome,[17],inactive
COc1ccc(C(c2ccc(OC)cc2)C(Cl)(Cl)Cl)cc1,outcome,[1],inactive
same,AC50,[2],89.1 µM (active)
same,AC50,[3],79.5 µM (active)
same,AC50,[4],22.6 µM (active)
same,outcome,[5],inactive
same,outcome,[6],inactive
same,outcome,[7],inactive
same,outcome,[8],inactive
same,AC50,[9],77 µM (active)
same,AC50,[10],86.7 µM (active)
same,AC50,[11],14.1 µM (active)
same,outcome,[12],inactive
same,outcome,[14],inactive
same,outcome,[16],inactive
same,outcome,[17],inactive
N#Cc1nn(-c2c(Cl)cc(C(F)(F)F)cc2Cl)c(N)c1S(=O)C(F)(F)F (stereo unspecified),AC50,[1],83.4 µM (active)
same,AC50,[2],29.5 µM (active)
same,AC50,[3],54.9 µM (active)
same,AC50,[4],14.9 µM (active)
same,AC50,[5],50.2 µM (active)
same,AC50,[6],74.2 µM (active)
same,outcome,[7],inactive
same,AC50,[8],11.4 µM (active)
same,outcome,[9],inactive
same,AC50,[10],27.8 µM (active)
same,outcome,[11],inactive
same,AC50,[12],23.5 µM (active)
same,outcome,[13],inactive
same,AC50,[14],50.2 µM (active)
same,AC50,[15],11.5 µM (active)
same,outcome,[16],inactive
same,AC50,[17],32.6 µM (active)
CCCCC(CC)COC(=O)c1ccccc1C(=O)OCC(CC)CCCC (stereo unspecified),outcome,[1],inactive
same,outcome,[2],inactive
same,outcome,[3],inactive
same,AC50,[4],34.4 µM (active)
same,outcome,[5],inactive
same,outcome,[6],inactive
same,outcome,[7],inactive
same,outcome,[8],inactive
same,outcome,[9],inactive
same,outcome,[10],inactive
same,outcome,[11],inactive
same,outcome,[12],inactive
same,outcome,[14],inactive
same,outcome,[15],inactive
same,outcome,[16],inactive
same,outcome,[17],inactive
